# Assay outcomes (PubChem)
# This is a sample that favours compounds with a hit; in the whole collection about 6.1% have one here.
# ATXN viability = cell viability loss in ATXN counter-screen; AID 651635; actives 0.49% (n = 400,000); S2 cells (HEK-293 line with an ATXN2-luciferase reporter) viability, CellTiter-Fluor protease fluorescence, 24 h; Potency, µM (titrated, usually from 56.7 µM), most hits filed as cytotoxic; also: nearly all actives have a fitted effect of over 40% in size
# Gal4-VP16 FLuc = Gal4-VP16 reporter inhibition counter-screen; Drosophila S2 Gal4-VP16 UAS-luciferase, luminescence, 20 h; Potency, µM (series often up to 53.6 µM), inactives show at the top dose activity, negative = inhibition, most hits filed as inhibitors; actives 3.5% (n = 310,000);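 also: Gal4-VP16 expression switched on by copper sulfate through the metallothionein promoter; % is scaled to controls: 0 for no effect and ±100 for the full control effect; nearly all actives have a fitted effect of over 50% in size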
# TGFb inhibitor = inhibitors of TGF-b signaling. HepG2 CAGA-GFP TGF-b/SMAD3 reporter, GFP fluorescence, 18 h; TGF-beta stimulated, 500 pg/mL final. actives 1.2% (n = 410,000). Potency, µM (highest dose often 46.1 µM), for the others: at the top dose activity, negative = inhibition, most hits filed as inhibitors. AID 588855; also: % is scaled to controls: 0 for no effect and ±100 for the full control effect; nearly all actives have a fitted effect of over 65% in size
#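 GFP signal (ex488/em500-530) from TGF-beta-stimulated HEPG2 CAGA-GFP cells, 500 pg/mL final, 18 h at 37 degrees C in DMEM plus 1% FBS, normalized to unstimulated and DMSO-stimulated controls.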
# RORgamma inh = ROR gamma (mouse) transcription inhibition; P51450; Drosophila S2 Gal4-RORgamma UAS-luciferase reporter, 20 h; Potency, µM (doses to about 53.6 µM), inactives show top-dose activity change, negative = inhibition, usual class: inhibitors; actives 5.4% (n = 310,000); also: % is scaled to controls: 0 for no effect and ±100 for the full control effect; nearly all actives have a fitted effect of over 60% in size
# Target sequence (P51450 whole entry, looked up, the tested form may be a part): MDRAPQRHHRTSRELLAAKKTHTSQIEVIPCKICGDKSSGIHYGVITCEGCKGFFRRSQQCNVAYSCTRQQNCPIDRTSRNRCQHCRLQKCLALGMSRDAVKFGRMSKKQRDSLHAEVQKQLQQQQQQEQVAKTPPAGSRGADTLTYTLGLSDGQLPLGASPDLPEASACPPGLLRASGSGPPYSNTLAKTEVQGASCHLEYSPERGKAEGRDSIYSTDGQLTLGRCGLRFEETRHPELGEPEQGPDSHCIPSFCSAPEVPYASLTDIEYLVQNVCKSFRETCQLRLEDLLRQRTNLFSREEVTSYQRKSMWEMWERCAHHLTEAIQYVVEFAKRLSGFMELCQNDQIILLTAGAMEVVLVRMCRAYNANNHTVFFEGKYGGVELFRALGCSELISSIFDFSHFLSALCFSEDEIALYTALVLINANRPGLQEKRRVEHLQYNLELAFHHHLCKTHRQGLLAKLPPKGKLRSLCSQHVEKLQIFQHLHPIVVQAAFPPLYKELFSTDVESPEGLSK
#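 Read-out: Photinus luciferase luminescence; inhibitors lower reporter signal. Insect Schneider cells with Gal4-ROR gamma fusion under metallothionein promoter, UAS reporter; 700 uM final copper sulfate induction, 20 hr, ambient temperature.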
# HepG2 viability = HepG2 cytotoxicity, counter-screen for TGF-b inhibitors; actives 0.76% (n = 410,000); Potency, µM (titrated, usually from 46.1 µM), inactives show top-dose activity change, negative = cytotoxicity, actives largely listed as cytotoxic; HepG2 CAGA-GFP viability, ATP luminescence, 18 h
#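 HepG2 CAGA-GFP cells (1000/well, DMEM with 1% FBS) received compound, then TGF-beta at 500 pg/mL final, and were incubated 18 hours at 37 degrees C. Viability was read by CellTiter-Glo luminescence. Media-only wells were set as complete cell-killing and DMSO as no toxicity.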
# ATXN2 expr inh = reduces ATXN2 reporter expression in HEK-293 cells. Potency, µM (top dose mostly 57 µM), without a hit: top-dose activity change, negative = inhibition, most hits filed as inhibitors. HEK-293 ATXN2-luciferase reporter, luminescence, 24 h. AID 1745845. actives 0.72% (n = 360,000); also: % is scaled to controls: 0 for no effect and ±100 for the full control effect; nearly all actives have a fitted effect of over 55% in size
#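 qHTS (up to 57 uM final) was run with 24 h compound exposure of reporter cells at 37 °C. Each well was multiplexed: SteadyGlo luminescence measured ATXN2-luciferase expression after a fluorogenic Gly-Phe-AFC viability readout (25 uM final).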
# The depositor's hits bear a star; i = inactive; ? = inconclusive; / = no result given; [ ] = remark or other dose. Calls follow the shape of the dose curve; as a rule, active = well fitted curve in the direction sought with a large enough effect; inconclusive = small, poorly fitted or top-dose-only effect, or another doubt; inactive = no such curve, though single readings can be large; an effect the other way counts as inactive or inconclusive. Potency is read from the fitted curve at half-maximal effect.
SMILES,ATXN viability,Gal4-VP16 FLuc,TGFb inhibitor,RORgamma inh,HepG2 viability,ATXN2 expr inh
Cc1ccc2oc(=O)c(/C=C(\O)c3ccco3)nc2c1,i,?,?,10µM*,-13.6%,2.2%
O=C(Cn1sc2ccccc2c1=O)Nc1ccccc1,/,/,17.8µM*,/,-94.2%,35.5µM*
Cc1c(-c2cc(Br)ccc2O)nc2cc3c(cc2c1C)OCO3,i,11.3%,0.0%,1.0%,-5.7%,56.1%
O=C(COc1ccc(F)cc1)Nc1nccs1,i,-8.8%,-3.1%,10µM*,-19.6%,15.0%
Brc1ccc(-c2noc(-c3ccccn3)n2)o1,i,?,9.6%,?,-21.6%,-12.1%
Cc1cccc(NC2=NC(=S)N(c3cccc(C(=O)O)c3)C23CCCCC3)c1,?,0.1%[10 µM],8.3%,2.8%,18.7%,/
Cc1nnc(NC(=O)c2ccc(Br)cc2)s1,i,-5.7%,-22.6%,11.6%,-16.1%,13.3%
O=C(c1ccc(Br)cc1)N1CCC(c2nc3ccccc3s2)CC1,i,/,?,/,-18.4%,-27.2%
O=C(Nc1ccc(N2CCOCC2)cc1)c1cnsn1,i,1.78µM*,11.6%,2µM*,-12.8%,/
O=C(c1cc([N+](=O)[O-])ccc1Cl)N1CCN(Cc2ccccc2)CC1,i,/,-4.8%,/,14.1µM*,-17.3%
Cc1cc(S(=O)(=O)ON2C(=O)c3ccccc3C2=O)ccc1F,?,12.6µM*,11.0%,?,1.9%,/
c1ccc2sc(Sc3ncnc4sccc34)nc2c1,i,?,?,10µM*,-54.9%,6.8%
C/C(CC(=O)Nc1cc(Cl)ccc1Cl)=N\NC(N)=S,i,20µM*,-21.0%,5.62µM*,0.9%,3.1%
O=C1CSC(=S)N1/N=C/c1ccc(O)c(O)c1O,i,-13.1%,?,-16.1%,-1.6%,-21.8%
CCOC(=O)c1c(CN2CCN(C)CC2)n(C)c2cc(Br)c(OC)cc12,i,-1.8%,14.3%,?,11.2µM*,-24.0%
CC1CC(C)CN(C(=O)COC(=O)c2ccc([N+](=O)[O-])o2)C1 (centres undefined),?,/,-19.5%,/,-17.7%,/
CO[C@@]12[C@@H]3N[C@@H]3CN1C1=C(C(=O)C(N)=C(C)C1=O)[C@@H]2COC(N)=O,?,/,?,/,-27.1%,1.26µM*
CC1(C)Oc2ccc3ccc(=O)oc3c2C(N2CCCCC2)C1O (centres undefined),i,8.6%,-5.8%,38.6%,9.5%,7.6%
COc1ccccc1Nc1nc(N)nc(CN2CCC(Cc3ccccc3)CC2)n1,i,?,-11.4%,8.91µM*,-37.3%,-10.5%
COc1ccccc1N1CCN(CCCNC(=O)c2cnn(-c3cccc(Cl)c3)c2C2CCN(C(=O)OC(C)(C)C)CC2)CC1,/,/,12.6µM*,/,12.6µM*,/
COc1ccc2[nH]c3c(c2c1)CCN1C(=O)C(CC(=O)NC/C=C(\C)CCC=C(C)C)C[C@H](C(=O)N(C(C)C)C(C)C)[C@@]31C (some centres undefined),i,/,15.8µM*,/,-103.4%,2.2%
Cc1cc2nc(-c3ccc(SCC(=O)N4CCc5ccccc54)nc3)[nH]c2cc1C,17.8µM*,?,?,-35.3%,-10.0%,?
CCc1ccc(Nc2nc3ccccc3nc2NS(=O)(=O)c2ccccc2)cc1,i,/,?,/,-42.0%,6.0%
CO[C@H](C(=O)[C@@H](O)[C@@H](C)O)C1Cc2cc3cc(O[C@H]4C[C@@H](O[C@H]5C[C@@H](O)[C@H](O)[C@@H](C)O5)[C@@H](O)[C@@H](C)O4)c(C)c(O)c3c(O)c2C(=O)[C@H]1O[C@H]1C[C@@H](O[C@H]2C[C@@H](O[C@H]3C[C@](C)(O)[C@H](O)[C@@H](C)O3)[C@H](O)[C@@H](C)O2)[C@H](O)[C@@H](C)O1 (some centres undefined),?,0.501µM*,/,0.631µM*,/,/
CC1=NN(C(=O)Cc2ccc([N+](=O)[O-])cc2)C(O)(c2ccccc2)C1 (centres undefined),i,12.6µM*,-1.0%,8.91µM*,4.7%,-0.9%
SMILES,ATXN viability,Gal4-VP16 FLuc,TGFb inhibitor,RORgamma inh,HepG2 viability,ATXN2 expr inh
COc1cccc(C2=Nn3c(nnc3-c3ccc(OC)cc3OC)SC2)c1,/,-8.5%,/,5.3%,/,/
COc1cccc(N/C=C/C(=O)c2ccc(Cl)cc2)c1,/,12.6µM*,7.8%,10µM*,-28.1%,60.9%
COc1cccc(N/C=C/C(=O)c2ccc(C)cc2)c1,i,?,24.9%,?,2.4%,/
O=S(=O)(c1ccc(Br)cc1)c1nc(-c2cccs2)oc1SCc1ccc(F)cc1,i,/,-14.6%,/,-1.1%,5.1%
O=C(NCc1ccccc1)c1ccc(/C=N/O)nc1,i,2.3%,-28.2%,5.01µM*,3.8%,1.7%
Cc1ccc(S(=O)(=O)N(C)CC(=O)Nc2nc3ccccc3s2)cc1,i,-81.2%,-18.2%,?,-31.4%,-8.6%
Cc1nc2cnc(N3CCN(C)CC3)nc2n(C)c1=O,/,0.9%,/,1.0%,/,/
Cc1sc2ncnc(NCC3COc4ccccc4O3)c2c1C (centres undefined),i,1µM*,?,?,-30.9%,?
CSc1nc2ccc3nc(NC(=O)c4ccc(Cl)s4)sc3c2s1,i,-5.7%,?,-8.2%,-9.2%,8.0%
COc1cc(OC)c2c(-c3ccccc3)cc(=O)oc2c1C(CCN1CCOCC1)c1ccc(N(C)C)cc1 (centres undefined),?,?,?,-43.9%[40.7 µM],-41.2%,-11.6%
O=C(Nc1cccc(NC(=O)c2cccnc2)c1)c1ccccc1,i,2.6%,-1.3%,14.0%,3.7%,-6.7%
O=c1[nH]c2ccc(Cl)cc2c(-c2ccccc2)c1N1CCOCC1,i,-28.8%,-1.3%,16.7%,-39.4%,-6.3%
